Assay results taken from PubChem BioAssay (EPA / NIEHS).
“And” between values parts separate entries of the source, which are not always exact repeats. Identical values can stand only once. Inconclusive results are not listed. A structure can be active in one record and inactive in another. The source made the active and inactive calls. How the source made its calls, unless noted: active means hit-call score of the fitted dose curve at least 0.9, where 1 is the maximum; inactive means score below 0.9.

Tests used:
[1] = target: Nuclear respiratory factor 1 (Homo sapiens) (UniProt Q16656); assay: ATG_NRF1_CIS: Attagene CIS-FACTORIAL HepG2 Assay for human Nuclear Respiratory Factor 1 (NRF1) Orphan Gene (AID 2282987); details: HepG2 NRF1 cis-element reporter, Attagene multiplex; actives raise or lower the signal
Outline: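 Reporter mRNA induction or loss in HepG2 cells after 24 h dosing; cis-regulated reporter constructs report endogenous transcription-factor activity. Quantified by RT-PCR/capillary electrophoresis fluorescence, DMSO-referenced.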

[2] = ATG_NFI_CIS: Attagene CIS-FACTORIAL HepG2 Assay for human Nuclear Factor I (NFI) (AID 2282989); details: HepG2 cis-regulatory reporter, NFI response element transcription; actives raise or lower the signal
Outline: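 After transient transfection of HepG2 with cis-promoter reporter constructs and 24 h dosing, RNA is reverse-transcribed, amplified, 6-FAM end-labelled and HpaI-digested before capillary analysis. Bidirectional curve fitting against DMSO.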

[3] = target: Myc proto-oncogene protein (Homo sapiens) (UniProt P01106); assay: ATG_Myc_CIS: Attagene CIS-FACTORIAL HepG2 Assay for human Myelocytomatosis (Myc) Proto-Oncogene Transcription Factor (AID 2282990); details: HepG2, Attagene cis-reporter transcription factor activity; actives raise or lower the signal
Outline: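 Multiplexed cis-reporter transcription in HepG2 cells after 24 h chemical treatment. Reporter mRNA measured by RT-PCR and capillary electrophoresis fluorescence; activity fitted bidirectionally against DMSO control.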

[4] = ATG_NF_kB_CIS: Attagene CIS-FACTORIAL HepG2 Assay for human Nuclear Factor Kappa B (NF-kB) (AID 2282991); details: HepG2 Attagene cis-factorial NF-kB reporter mRNA; actives raise or lower the signal
Outline: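 DMSO served as negative control and baseline for bidirectional curve fitting. Transiently transfected HepG2 cells were dosed for 24 h, then reporter transcripts were measured by RT-PCR with capillary electrophoresis detection.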

[5] = ATG_NRF2_ARE_CIS: Attagene CIS-FACTORIAL HepG2 Assay for human Nuclear Factor Erythroid 2 Related Factor 2 (NFR2) response to Antioxidant Response Elements (ARE) (AID 2282992); details: HepG2 Attagene ARE/NRF2 reporter, transcription factor activity; actives raise or lower the signal
Outline: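 Fluorescence intensity of reporter-specific cDNA fragments, separated by capillary electrophoresis, reflects mRNA induction in transfected HepG2 cells at 24 h. Activity is fitted bidirectionally, DMSO serving as baseline.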

[6] = ATG_Oct_MLP_CIS: Attagene CIS-FACTORIAL HepG2 Assay for human Octamer-Binding Transcription Factor (Oct) (AID 2282993); details: HepG2 Attagene cis-factorial Oct reporter, mRNA; actives raise or lower the signal
Outline: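 Cells of the HepG2 line express promoter-controlled reporter sequences whose mRNA levels, after 24 h treatment, are measured by RT-PCR and capillary electrophoresis. Increases and decreases are scored relative to DMSO.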

[7] = target: Cellular tumor antigen p53 (Homo sapiens) (UniProt P04637); assay: ATG_p53_CIS: Attagene CIS-FACTORIAL HepG2 Assay for human p53 Transcription Factor (AID 2282994); details: HepG2 p53 cis-element reporter, Attagene mRNA; actives raise or lower the signal
Outline: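 Transiently transfected HepG2 (multiple cis reporter transcription units); exposure 24 h; reporter RNA via RT-PCR, 6-FAM extension, 2 h HpaI digest at 37 C, CE detection; DMSO baseline.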

[8] = BSK_3C_uPAR: BioMAP Diversity Plus: 3C Assay for Urokinase-type plasminogen activator receptor (uPAR) Biomarker Activity (AID 2282998); details: BioMAP 3C HUVEC, uPAR biomarker ELISA; actives raise or lower the signal
Outline: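 Endothelial primary cells of human umbilical vein origin received test chemical; 24 h later uPAR was assayed by ELISA. Fitting was bidirectional, DMSO as negative control.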

[9] = BSK_3C_VCAM1: BioMAP Diversity Plus: 3C Assay for Vascular cell adhesion molecule 1 (VCAM1) Biomarker Activity (AID 2282999); details: BioMAP 3C HUVEC, VCAM1 ELISA, cytokine-stimulated; actives raise or lower the signal
Outline: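 Vascular primary endothelium (human umbilical vein) was exposed to chemicals and assayed 24 h later. VCAM-1 levels came from ELISA, with DMSO serving as baseline for bidirectional fitting.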

[10] = BSK_4H_Eotaxin3: BioMAP Diversity Plus: 4H Assay for Eotaxin 3 Biomarker Activity (AID 2283000); details: primary human endothelial cells (HUVEC); actives raise or lower the signal
Outline: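 Eotaxin-3 (CCL26) levels were measured by ELISA in HUVEC primary cultures 24 h post-dosing. Gain or loss of signal was fitted in both directions, with DMSO serving as baseline and negative control.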

[11] = target: human Peroxisome Proliferator-activated Receptor alpha (PPARa), PPARA (gene 5465) (UniProt Q07869); assay: ATG_PPARa_TRANS: Attagene TRANS-FACTORIAL HepG2 Assay for human Peroxisome Proliferator-activated Receptor alpha (PPARa) (AID 2283001; active means hit-call score of the fitted dose curve at least 0.9, where 1 is the maximum)
Outline: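 Exposure: 24 h, transiently transfected HepG2 cells. Endpoint: GAL4-UAS reporter mRNA, RT-PCR with capillary electrophoresis fluorescence. Baseline: DMSO; increases fitted.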

[12] = target: human Peroxisome Proliferator-activated Receptor delta (PPARd), PPARD (gene 5467) (UniProt Q03181); assay: ATG_PPARd_TRANS: Attagene TRANS-FACTORIAL HepG2 Assay for human Peroxisome Proliferator-activated Receptor delta (PPARd) (AID 2283002; active means hit-call score of the fitted dose curve at least 0.9, where 1 is the maximum)
Outline: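 Multiplexed trans-activation format: HepG2 liver cells expressing exogenous NR-Gal4 chimeras and GAL4-UAS reporters were exposed for 24 h. Reporter mRNA was detected by RT-PCR with capillary electrophoresis fluorescence; activity fitted as gain of signal relative to DMSO.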

[13] = read-out: Intercellular Adhesion Molecule 1 (ICAM1), ICAM1 (gene 3383); assay: BSK_3C_ICAM1: BioMAP Diversity Plus: 3C Assay for Intercellular Adhesion Molecule 1 (ICAM1) Biomarker Activity (AID 2283003); details: primary human endothelial cells (HUVEC); actives raise or lower the signal
Outline: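 ELISA read-out of ICAM-1; HUVEC (primary human), 3C system, 24 h post-dosing; bidirectional fit vs DMSO baseline.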

[14] = target: human Retinoic Acid Receptor beta (RARb), RARB (gene 5915) (UniProt P10826); assay: ATG_RARb_TRANS: Attagene TRANS-FACTORIAL HepG2 Assay for human Retinoic Acid Receptor beta (AID 2283004; active means hit-call score of the fitted dose curve at least 0.9, where 1 is the maximum)
Outline: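 HepG2 cells were transiently transfected with GAL4-UAS reporter units that report activity of exogenous chimeric NR-Gal4 proteins, then exposed to compound for 24 h. Reporter mRNA was quantified by RT-PCR with capillary electrophoresis fluorescence, as gain of signal over DMSO.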

[15] = BSK_3C_Proliferation: Cell Proliferation Assessment in the BioMAP Diversity Plus: 3C Assay (AID 2283006); details: primary human endothelial cells (HUVEC);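 on AC50: potency may reflect either rise or fall in cell number versus DMSO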
Outline: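 HUVEC, sub-confluent; 48 h chemical exposure; 10% TCA fix, 0.1% SRB stain, A560 total protein. Gain or loss of signal fitted both directions vs DMSO control.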

[16] = target: Nuclear receptor subfamily 1 group I member 2 (Homo sapiens) (UniProt O75469); assay: ATG_PXR_TRANS: Attagene TRANS-FACTORIAL HepG2 Assay for human Pregnane X Receptor (PXR) (AID 2283008; active means hit-call score of the fitted dose curve at least 0.9, where 1 is the maximum)
Outline: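 Transient HepG2 transfectants carrying multiplexed reporter transcription units; PXR activity read through a Gal4 chimera. 24 h exposure. RT-PCR/CE fluorescence; upward curve fit referenced to DMSO.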

[17] = target: human Retinoic Acid Receptor gamma (RARg), RARG (gene 5916) (UniProt P13631); assay: ATG_RARg_TRANS: Attagene TRANS-FACTORIAL HepG2 Assay for human Retinoic Acid Receptor gamma (RARg) (AID 2283009; active means hit-call score of the fitted dose curve at least 0.9, where 1 is the maximum)
Outline: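 Readout: reporter transcript levels via RT-PCR, 6-FAM primer-extension labelling, HpaI digestion and capillary electrophoresis. Cells: HepG2 carrying transfected RARg-GAL4 chimera plus UAS reporter set. Dosing 24 h; DMSO negative control.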

[18] = target: Peroxisome proliferator-activated receptor gamma (Homo sapiens) (UniProt P37231); assay: ATG_PPARg_TRANS: Attagene TRANS-FACTORIAL HepG2 Assay for human Peroxisome Proliferator-activated Receptor-gamma (PPARg) (AID 2283007; active means hit-call score of the fitted dose curve at least 0.9, where 1 is the maximum)
Outline: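 Chimeric NR-Gal4 transactivation is measured in transiently transfected HepG2 cells by reporter mRNA induction at 24 h. Detection uses RT-PCR with fluorescent labelling and capillary electrophoresis; DMSO defines baseline.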

[19] = BSK_3C_TissueFactor: BioMAP Diversity Plus: 3C Assay for Tissue Factor Biomarker Activity (AID 2282997); details: BioMAP 3C HUVEC, tissue factor biomarker readout; actives raise or lower the signal
Outline: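 Tissue Factor measured by ELISA, 24 h after treatment of primary HUVEC in the BioMAP 3C setting.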

[20] = target: Retinoic acid receptor alpha (Homo sapiens) (UniProt P10276); assay: ATG_RARa_TRANS: Attagene TRANS-FACTORIAL HepG2 Assay for human Retinoic Acid Receptor alpha (RARa) (AID 2283005; active means hit-call score of the fitted dose curve at least 0.9, where 1 is the maximum)
Outline: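 HepG2 cells transiently transfected with multiple reporter units expressing chimeric RARα-GAL4 fusion, with GAL4-UAS-driven reporters. After 24 h compound exposure, reporter mRNA induction quantified by RT-PCR and capillary electrophoresis with fluorescent labeling; gain-of-signal fitted relative to DMSO control.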

Measured: AC50

Chain of Peroxisome proliferator-activated receptor gamma (Homo sapiens) (P37231 whole entry, looked up, the tested form may be a part): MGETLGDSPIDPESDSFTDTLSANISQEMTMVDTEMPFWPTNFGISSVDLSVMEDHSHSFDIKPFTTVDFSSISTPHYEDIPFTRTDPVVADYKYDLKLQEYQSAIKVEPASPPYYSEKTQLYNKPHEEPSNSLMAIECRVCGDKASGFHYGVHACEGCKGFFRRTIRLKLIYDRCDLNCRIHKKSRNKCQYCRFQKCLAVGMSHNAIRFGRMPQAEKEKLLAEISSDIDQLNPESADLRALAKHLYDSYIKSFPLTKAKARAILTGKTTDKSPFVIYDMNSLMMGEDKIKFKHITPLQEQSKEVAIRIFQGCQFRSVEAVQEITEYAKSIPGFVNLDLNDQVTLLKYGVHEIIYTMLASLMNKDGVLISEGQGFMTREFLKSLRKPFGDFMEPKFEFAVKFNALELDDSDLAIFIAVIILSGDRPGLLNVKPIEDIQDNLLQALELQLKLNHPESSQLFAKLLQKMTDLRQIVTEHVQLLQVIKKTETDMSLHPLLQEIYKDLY
Chain of human Retinoic Acid Receptor beta (RARb), RARB (gene 5915) (P10826 whole entry, looked up, the tested form may be a part): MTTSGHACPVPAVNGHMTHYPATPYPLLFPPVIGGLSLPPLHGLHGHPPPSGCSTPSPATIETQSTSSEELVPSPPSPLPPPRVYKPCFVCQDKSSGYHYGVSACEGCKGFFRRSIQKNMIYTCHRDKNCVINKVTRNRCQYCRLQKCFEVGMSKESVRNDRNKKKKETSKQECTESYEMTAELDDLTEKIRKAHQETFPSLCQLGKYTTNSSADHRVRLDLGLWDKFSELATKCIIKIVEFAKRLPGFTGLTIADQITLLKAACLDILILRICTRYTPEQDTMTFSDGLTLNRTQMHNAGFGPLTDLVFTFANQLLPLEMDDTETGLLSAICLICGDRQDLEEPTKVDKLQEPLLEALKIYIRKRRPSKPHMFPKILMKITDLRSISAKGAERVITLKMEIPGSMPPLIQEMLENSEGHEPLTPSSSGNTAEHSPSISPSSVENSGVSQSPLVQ
Chain of Nuclear respiratory factor 1 (Homo sapiens) (Q16656 whole entry, looked up): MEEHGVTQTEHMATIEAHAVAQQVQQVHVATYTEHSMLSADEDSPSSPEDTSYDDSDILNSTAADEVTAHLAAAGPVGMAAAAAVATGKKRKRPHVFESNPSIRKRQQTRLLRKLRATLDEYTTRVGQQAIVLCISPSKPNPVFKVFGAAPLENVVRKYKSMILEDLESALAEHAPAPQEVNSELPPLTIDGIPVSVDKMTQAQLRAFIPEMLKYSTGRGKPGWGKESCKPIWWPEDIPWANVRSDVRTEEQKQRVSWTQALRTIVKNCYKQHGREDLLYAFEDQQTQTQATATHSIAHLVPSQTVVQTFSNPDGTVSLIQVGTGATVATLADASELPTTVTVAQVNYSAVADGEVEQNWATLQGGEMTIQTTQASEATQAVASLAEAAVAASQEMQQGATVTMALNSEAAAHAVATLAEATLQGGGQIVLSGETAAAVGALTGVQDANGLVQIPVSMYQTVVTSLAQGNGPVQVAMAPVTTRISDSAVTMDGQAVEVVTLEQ
Chain of human Peroxisome Proliferator-activated Receptor alpha (PPARa), PPARA (gene 5465) (Q07869 whole entry, looked up, the tested form may be a part): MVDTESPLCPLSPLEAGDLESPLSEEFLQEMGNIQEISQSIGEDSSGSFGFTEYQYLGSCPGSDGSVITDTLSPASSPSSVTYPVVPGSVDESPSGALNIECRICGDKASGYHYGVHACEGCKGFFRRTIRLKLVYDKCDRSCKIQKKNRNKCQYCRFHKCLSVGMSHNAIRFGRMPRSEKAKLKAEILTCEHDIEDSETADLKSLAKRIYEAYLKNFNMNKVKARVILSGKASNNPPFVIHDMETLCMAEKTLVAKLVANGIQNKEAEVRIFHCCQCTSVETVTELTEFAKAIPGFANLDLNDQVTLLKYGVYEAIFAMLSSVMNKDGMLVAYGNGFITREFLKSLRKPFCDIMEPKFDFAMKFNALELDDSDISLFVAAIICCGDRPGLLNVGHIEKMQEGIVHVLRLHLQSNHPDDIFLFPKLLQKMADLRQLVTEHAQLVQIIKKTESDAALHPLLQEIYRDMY
Chain of Nuclear receptor subfamily 1 group I member 2 (Homo sapiens) (O75469 whole entry, looked up, the tested form may be a part): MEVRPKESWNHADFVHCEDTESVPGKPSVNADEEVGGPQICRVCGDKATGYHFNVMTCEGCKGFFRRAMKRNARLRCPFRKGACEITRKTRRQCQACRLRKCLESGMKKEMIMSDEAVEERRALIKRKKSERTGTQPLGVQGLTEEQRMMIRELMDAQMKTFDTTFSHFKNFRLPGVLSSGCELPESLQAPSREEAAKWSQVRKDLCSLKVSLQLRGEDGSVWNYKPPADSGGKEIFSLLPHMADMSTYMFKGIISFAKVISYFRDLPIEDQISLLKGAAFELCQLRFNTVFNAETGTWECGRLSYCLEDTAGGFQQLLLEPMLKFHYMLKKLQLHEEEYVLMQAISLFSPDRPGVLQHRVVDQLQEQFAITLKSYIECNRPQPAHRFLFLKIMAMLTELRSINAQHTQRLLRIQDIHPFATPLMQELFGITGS
Chain of human Retinoic Acid Receptor gamma (RARg), RARG (gene 5916) (P13631 whole entry, looked up, the tested form may be a part): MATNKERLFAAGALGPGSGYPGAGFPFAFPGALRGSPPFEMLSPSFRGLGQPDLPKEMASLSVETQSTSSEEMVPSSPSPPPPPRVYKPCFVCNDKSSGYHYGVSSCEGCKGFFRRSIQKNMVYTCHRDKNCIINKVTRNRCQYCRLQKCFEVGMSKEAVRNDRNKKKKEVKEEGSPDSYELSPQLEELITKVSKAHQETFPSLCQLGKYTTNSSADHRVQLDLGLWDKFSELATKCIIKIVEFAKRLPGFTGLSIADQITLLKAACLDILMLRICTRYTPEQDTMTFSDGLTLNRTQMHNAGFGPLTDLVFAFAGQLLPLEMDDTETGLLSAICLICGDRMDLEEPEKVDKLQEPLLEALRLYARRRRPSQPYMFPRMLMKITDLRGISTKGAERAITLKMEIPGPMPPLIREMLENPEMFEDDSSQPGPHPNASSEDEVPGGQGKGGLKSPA
Chain of human Peroxisome Proliferator-activated Receptor delta (PPARd), PPARD (gene 5467) (Q03181 whole entry, looked up, the tested form may be a part): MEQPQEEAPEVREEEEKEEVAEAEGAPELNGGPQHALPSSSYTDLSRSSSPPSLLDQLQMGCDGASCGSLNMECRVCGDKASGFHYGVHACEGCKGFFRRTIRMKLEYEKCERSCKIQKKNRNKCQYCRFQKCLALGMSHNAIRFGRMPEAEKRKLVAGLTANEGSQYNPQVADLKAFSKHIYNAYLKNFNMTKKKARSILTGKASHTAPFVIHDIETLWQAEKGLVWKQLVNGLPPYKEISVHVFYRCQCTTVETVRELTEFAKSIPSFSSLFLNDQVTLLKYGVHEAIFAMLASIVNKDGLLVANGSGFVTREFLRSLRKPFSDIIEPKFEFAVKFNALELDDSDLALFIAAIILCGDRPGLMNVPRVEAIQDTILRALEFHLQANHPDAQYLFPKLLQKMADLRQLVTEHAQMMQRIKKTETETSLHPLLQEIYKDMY
Chain of Cellular tumor antigen p53 (Homo sapiens) (P04637 whole entry, looked up): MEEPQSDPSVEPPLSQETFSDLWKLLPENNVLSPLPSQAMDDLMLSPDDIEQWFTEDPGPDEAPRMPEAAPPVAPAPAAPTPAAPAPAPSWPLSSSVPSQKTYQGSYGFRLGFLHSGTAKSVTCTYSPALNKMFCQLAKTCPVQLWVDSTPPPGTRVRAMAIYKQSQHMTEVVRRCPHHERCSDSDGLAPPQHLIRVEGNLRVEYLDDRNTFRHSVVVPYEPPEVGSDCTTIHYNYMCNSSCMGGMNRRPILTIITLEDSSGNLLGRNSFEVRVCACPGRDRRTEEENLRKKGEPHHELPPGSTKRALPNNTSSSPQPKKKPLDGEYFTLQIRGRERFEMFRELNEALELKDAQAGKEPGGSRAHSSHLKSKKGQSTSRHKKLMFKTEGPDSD
Chain of Myc proto-oncogene protein (Homo sapiens) (P01106 whole entry, looked up): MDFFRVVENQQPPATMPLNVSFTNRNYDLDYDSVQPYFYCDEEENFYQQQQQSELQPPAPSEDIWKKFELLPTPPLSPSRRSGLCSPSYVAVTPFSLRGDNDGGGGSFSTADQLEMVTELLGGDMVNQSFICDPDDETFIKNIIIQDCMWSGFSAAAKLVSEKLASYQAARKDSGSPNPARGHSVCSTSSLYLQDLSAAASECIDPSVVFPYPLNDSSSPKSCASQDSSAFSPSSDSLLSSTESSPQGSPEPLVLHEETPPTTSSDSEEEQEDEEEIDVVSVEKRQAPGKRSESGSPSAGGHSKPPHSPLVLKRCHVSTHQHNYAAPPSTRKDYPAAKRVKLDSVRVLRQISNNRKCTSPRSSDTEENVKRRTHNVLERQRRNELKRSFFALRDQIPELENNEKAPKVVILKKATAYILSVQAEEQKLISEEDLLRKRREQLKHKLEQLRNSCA
Chain of Retinoic acid receptor alpha (Homo sapiens) (P10276 whole entry, looked up, the tested form may be a part): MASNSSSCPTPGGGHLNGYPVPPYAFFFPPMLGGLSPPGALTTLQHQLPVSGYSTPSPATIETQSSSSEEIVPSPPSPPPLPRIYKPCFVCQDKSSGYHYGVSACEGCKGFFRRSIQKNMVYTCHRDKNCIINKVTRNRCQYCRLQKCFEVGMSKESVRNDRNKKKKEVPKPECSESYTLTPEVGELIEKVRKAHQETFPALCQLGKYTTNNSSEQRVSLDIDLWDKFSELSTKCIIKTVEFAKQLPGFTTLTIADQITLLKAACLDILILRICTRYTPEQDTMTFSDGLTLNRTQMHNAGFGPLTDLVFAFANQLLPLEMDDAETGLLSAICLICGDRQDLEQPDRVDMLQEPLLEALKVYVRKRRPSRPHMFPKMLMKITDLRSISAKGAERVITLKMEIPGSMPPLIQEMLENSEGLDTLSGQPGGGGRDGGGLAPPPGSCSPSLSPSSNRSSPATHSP

COC(=O)CCC(F)(F)C(F)(F)C(F)(F)C(F)(F)F
inactive: [1] | [2] | [3] | [4] | [5] | [6] | [7] | [8] | [9] | [10] | [11] | [12] | [13] | [14] | [15] | [16] | [17]

Nc1ccc([N+](=O)[O-])cc1O
inactive: [1] | [2] | [3] | [4] | [6] | [7] | [8] | [9] | [10] | [12] | [13] | [18] | [16]
active: [5] 16.1 µM

CCN(CC)c1ccc2c(C)cc(=O)oc2c1
active: [5] 59.3 µM | [15] 30.6 µM | [18] 27.2 µM | [16] 3.63 µM
inactive: [1] | [2] | [3] | [4] | [6] | [7] | [8] | [9] | [10] | [11] | [12] | [13]

O=C(O)C(F)(F)C(F)(F)C(F)F
inactive: [1] | [2] | [3] | [4] | [5] | [6] | [7] | [19] | [8] | [9] | [10] | [11] | [13] | [14] | [20] | [18] | [16]

COC(=O)C1CCC(C(=O)OC)CC1 (stereo unspecified)
inactive: [1] | [2] | [3] | [4] | [5] | [6] | [7] | [11] | [12] | [14] | [18] | [16] | [17]
active: [5] 163 µM

OCCCC(F)(F)C(F)(F)C(F)(F)C(F)(F)C(F)(F)C(F)(F)C(F)(F)F
inactive: [1] | [3] | [4] | [11] | [12] | [18] | [16] | [17]
active: [1] 126 µM | [2] 71.1 µM and 267 µM | [3] 79.9 µM | [4] 73.6 µM | [5] 67.1 µM and 133 µM | [6] 50 µM and 245 µM | [8] 44.8 µM and 43.5 µM | [10] 45.2 µM and 43.2 µM | [13] 45.1 µM and 52.9 µM | [15] 10.3 µM and 10.4 µM
